Data from PubChem BioAssay (NCATS).
Results filed as inconclusive are left out. The source made the active and inactive calls. Unless noted, calls follow the shape of the dose curve; as a rule, active = well fitted curve in either direction with a large enough effect (not every such curve was filed as active); inconclusive = small, poorly fitted or top-dose-only effect, or another doubt; inactive = flat fitted curve, though single readings scatter.

Key:
[1] = target: Lysosomal acid glucosylceramidase (Homo sapiens) (UniProt P04062); assay: Glucocerebrosidase-p2 (AID 348; in the data active = potency below about 10 µM; also: potency is read from the fitted curve at half-maximal effect); conditions: purified GBA, blue fluorogenic substrate, 40 min
Method in brief: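 Normal human glucocerebrosidase (0.2 nM) with blue fluorogenic substrate (80 uM final) in citrate/phosphate pH 5.9 with 10mM sodium taurocholate, 0.01% tween-20; 40 min RT, NaOH/glycine stop; fluorescence Ex 365/Em 440; AC50 from a titration from 0.6 nM upwards.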

[2] = AP1 Signaling Pathway (AID 357); conditions: ME-180 AP-1-bla reporter, EGF-induced, beta-lactamase ratio, 5 h; at 7.69 µM (top of the series) unless noted; also: % is scaled to controls: 0 for no effect and ±100 for the full control effect
Method in brief: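 AP-1-bla ME-180 cells with beta-lactamase reporter under AP-1 response element, stimulated with EC50 EGF; compounds titrated, 5 hours at 37 degrees Celsius. CCF4 read at 460/530 nm ratio; positive and negative modulators judged by AC50.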

[3] = NFAT Signaling Pathway (AID 444); conditions: Jurkat NFAT-bla M1, carbachol, beta-lactamase ratio, 5 h; at 7.69 µM (top of the series) unless noted;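 also: carbachol stimulus at about its EC50 of 1 µM final; % is scaled to controls: 0 for no effect and ±100 for the full control effect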
Method in brief: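 Jurkat cells carrying an NFAT-driven β-lactamase reporter and co-transfected muscarinic M1 receptor were treated with compound plus carbachol (1 uM final, an EC50 level) for 5 h at 37 °C. CCF4 loading followed for 1 h at RT; 460/530 nm ratio gave %activity.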

[4] = Stat Signaling Pathway (AID 446); conditions: ME-180 SIE beta-lactamase reporter, IL-6 stimulated, 5 h; at 7.69 µM (top of the series) unless noted;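 also: ME-180 cervical cancer cells given 40 pM IL-6 alongside compound; SIE-controlled beta-lactamase reporter measured as 460/530 nm FRET emission ratio; % is scaled to controls: 0 for no effect and ±100 for the full control effect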
Method in brief: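 FRET read-out (405 nm excitation, 460/530 nm emission) of a beta-lactamase reporter under a STAT-inducible element in ME-180 cervical carcinoma cells. Cells with compound receive 40 pM IL-6 for 5 h. Values are normalised to AC90 stimulation and AC90 JAK-inhibitor controls.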

[5] = target: Glucocorticoid receptor (Homo sapiens) (UniProt P04150); assay: GR-GFP Redistribution (AID 450;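 active = compounds whose dose series gives a full or clear partial fitted curve of increased nuclear translocation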; also: potency is read from the fitted curve at half-maximal effect); conditions: U2OS GR-GFP nuclear translocation, laser cytometry, 2 h
[6] = target: Glucocorticoid receptor (Homo sapiens) (UniProt P04150); assay: GR-EFC Redistribution (AID 451; calls by dose curve; also: potency is read from the fitted curve at half-maximal effect); conditions: CHO-K1 GR-EFC translocation, beta-gal luminescence, 2 h
Method in brief: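 CHO-K1 cells stably expressing nuclear-localized β-gal enzyme acceptor and GR fused C-terminally to the enzyme donor fragment; ligand-driven nuclear translocation restores β-gal by complementation. Compounds titrated up to 46 uM final, 2 h at 37 °C; luminescence read.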

[7] = target: Mitogen-activated protein kinase 10 (Mus musculus) (UniProt Q61831); assay: JNK3 AlphaScreen Assay (AID 530); conditions: JNK3 lysate, c-Jun phosphorylation; series mostly up to 57.1 µM;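 also: kinase came from lysate of stimulated human HepG2 cells; signal reports phosphorylation of biotinylated GST-cJun 1-79 at Ser73 with 10 µM ATP; % is scaled to controls: 0 for no effect and ±100 for the full control effect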
Method in brief: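 Biotinylated GST-cJun(1-79) served as substrate for JNK3 in HepG2 lysates stimulated with IL-1beta and TNF-alpha. ATP was 10 uM final, pH 7.6. Ser73 phosphorylation was quantified by AlphaScreen (680 nm excitation).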

[8] = target: 3',5'-cyclic-AMP phosphodiesterase 4B (Homo sapiens) (UniProt Q07343); assay: qHTS Assay for Inhibitors of PDE-IV (AID 607; active = well fitted activation curve with a large enough effect in the main read-out, with a control signal flat, not every such curve was filed as active; also: % of control where 0% means no effect); conditions: HEK293 ACTOne CNG channel cells, membrane potential fluorescence; series mostly up to 22.9 µM
Method in brief: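 Cell-based read-out of cAMP via a modified cyclic nucleotide-gated channel and membrane potential dye (535/590 nm) in HEK293 cells expressing PDE4 endogenously. Compounds tested up to 22.9 uM final; 100 uM RO 20-1724 reference.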

[9] = target: Cytochrome P450 3A4 (Homo sapiens) (UniProt P08684); assay: qHTS Assay for Inhibitors and Substrates of Cytochrome P450 3A4 (AID 884; active = well fitted curve in the direction sought with a large enough effect; an effect the other way counts as inactive or inconclusive; also: potency is read from the fitted curve at half-maximal effect; nearly all actives have a fitted effect of over 50% in size); conditions: recombinant CYP3A4, Luciferin-PPXE luminescence; series mostly up to 57.1 µM
Method in brief: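 Luminescent readout of luciferin produced by CYP3A4 (20 nM) dealkylation of Luciferin-PPXE, 25 uM (its KM). NADPH-driven reaction ran 60 min at RT after 10 min compound preincubation; data scaled to 57 uM ketoconazole as 100% inhibition.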

[10] = target: Cytochrome P450 3A4 (Homo sapiens) (UniProt P08684); assay: qHTS Assay for Activators of Cytochrome P450 3A4 (AID 885; active = well fitted curve in the direction sought with a large enough effect; an effect the other way counts as inactive or inconclusive; also: nearly all actives have a fitted effect of over 65% in size); conditions: recombinant CYP3A4, Luciferin-PPXE luminescence, 60 min; series mostly up to 57.1 µM
Method in brief: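 Luminescent readout of luciferin formed from 25 uM Luciferin-PPXE (KM level) by 20 nM CYP3A4 in 200 mM KPO4, with 60 min NADPH-driven reaction at room temperature after 10 min compound exposure. Ketoconazole (57 uM) defined 100% inhibition.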

[11] = qHTS Assay for Lipid Storage Modulators (AID 1519; calls by dose curve); conditions: Drosophila S3 cells, BODIPY lipid droplet/cell ratio, laser cytometry, cells loaded with oleic acid; for activity change, negative = inhibition: at 57.5 µM (top of the series)
Method in brief: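 Cells seeded at 5,000 per well were treated with compounds over a concentration series and loaded with oleic acid (400 uM, as added). Lipid droplet fluorescence (488 nm excitation, 500-530 nm channel) was read by laser-scanning cytometry and normalized to 20 uM Triacsin C.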

[12] = Primary qHTS for small molecule stabilizers of the endoplasmic reticulum resident proteome: Secreted ER Calcium Modulated Protein (SERCaMP) assay (AID 1508630; active = well fitted curve in the direction sought with a large enough effect; an effect the other way counts as inactive or inconclusive; also: % is scaled to controls: 0 for no effect and ±100 for the full control effect); conditions: SH-SY5Y GLuc-SERCaMP (Gaussia luciferase released on ER calcium loss) secretion, thapsigargin, luminescence; series mostly up to 38.4 µM
Method in brief: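 The SH-SY5Y reporter protocol was run at 3 concentrations up to 38.3 uM (primary) or 11 concentrations (follow-up): 16 h compound, 100 nM thapsigargin for 4 h, then extracellular luciferase luminescence.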

[13] = target: Cytochrome P450 2C19 (Homo sapiens) (UniProt P33261); assay: qHTS Assay for Inhibitors and Substrates of Cytochrome P450 2C19 (AID 899; active = well fitted curve in the direction sought with a large enough effect; an effect the other way counts as inactive or inconclusive; also: potency is read from the fitted curve at half-maximal effect; nearly all actives have a fitted effect of over 60% in size); conditions: recombinant CYP2C19, luciferin-H EGE luminescence; series mostly up to 57.1 µM
Method in brief: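 Human CYP2C19 (5nM) with Luciferin-H EGE at 10uM (its KM) in 50mM KPO4 was preincubated with compound for 10 min at 37C. NADPH regeneration started a 60 min 37C reaction. Luciferin was read by luminescence, normalized to 57uM ketoconazole.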

[14] = Confirmation and Secondary Assay for Modulators of Hemoglobin Beta Chain Splicing at IVS2 654 locus (AID 910; active = well fitted curve in the direction sought with a large enough effect; an effect the other way counts as inactive or inconclusive;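 also: per-well total GFP intensity by laser scanning cytometry after 2-day treatment; % of control where 0% means no effect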); conditions: HeLa EGFP-654 splicing reporter, GFP fluorescence, 48 h; series mostly up to 38.3 µM
Method in brief: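 HeLa cells stably carrying EGFP interrupted by mutant beta-globin IVS2-654 intron (CMV-driven) were treated with compound for 2 days at 37C; corrected splicing was scored as total peak GFP intensity per well (488 nm excitation, 500-520 nm emission).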

[15] = Confirmation and Secondary Assay for Modulators of Hemoglobin Beta Chain Splicing at IVS2 705 locus (AID 930; active = well fitted curve in the direction sought with a large enough effect; an effect the other way counts as inactive or inconclusive;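 also: HeLa cells stably expressing the EGFP-705 splicing reporter; GFP fluorescence per well restored by corrected splicing of the IVS2-705 intron in EGFP; % of control where 0% means no effect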); conditions: HeLa EGFP-705 splicing reporter, GFP fluorescence, 48 h; series mostly up to 38.3 µM
Method in brief: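 Assay measures total GFP intensity per well in HeLa EGFP-705 cells after 2 days with compound; mis-splicing normally truncates EGFP, so fluorescence indicates corrected splicing.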

[16] = qHTS Assay for Identification of Small Molecule Agonists for Hypoxia Response Element Signaling Pathway (AID 914; active = well fitted activation curve with a large enough effect in the signal ratio, with a control signal flat, not every such curve was filed as active; the % refers to the signal ratio; also: potency is read from the fitted curve at half-maximal effect); conditions: ME-180 (cervical carcinoma) HRE-bla reporter, beta-lactamase ratio, CoCl2, 17 h; activation: stronger effect = higher value
Method in brief: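 Compounds in a titration series were added to ME-180 reporter cells alongside an EC50 level of CoCl2. After 17 hours, beta-lactamase activity was read as the 460nm/530nm emission ratio of CCF4, giving AC50 values.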

[17] = target: Ubiquitin carboxyl-terminal hydrolase 1 (Homo sapiens) (UniProt O94782); assay: Inhibitors of USP1/UAF1: Pilot qHTS (AID 504865; active = well fitted curve in the direction sought with a large enough effect; an effect the other way counts as inactive or inconclusive;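 also: rhodamine fluorescence freed from ubiquitin-rhodamine substrate followed over time; top concentration of the series differs between compounds; % is scaled to controls: 0 for no effect and ±100 for the full control effect; nearly all actives have a fitted effect of over 35% in size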); conditions: purified USP1/UAF1, Ub-rhodamine cleavage fluorescence; series mostly up to 54.9 µM
Method in brief: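 In 50mM HEPES pH 7.8 containing 0.5mM EDTA, 1mM TCEP, 0.1 mg/ml BSA and 0.01% Tween-20, 1nM USP1/UAF1 is exposed to compound for 15 min, then Ub-Rho (150nM final) is added and fluorescence is read over time.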

[18] = measured here: cell count channel max response
[19] = measured here: lipid channel max response

Chain of 3',5'-cyclic-AMP phosphodiesterase 4B (Homo sapiens) (Q07343 whole entry, looked up): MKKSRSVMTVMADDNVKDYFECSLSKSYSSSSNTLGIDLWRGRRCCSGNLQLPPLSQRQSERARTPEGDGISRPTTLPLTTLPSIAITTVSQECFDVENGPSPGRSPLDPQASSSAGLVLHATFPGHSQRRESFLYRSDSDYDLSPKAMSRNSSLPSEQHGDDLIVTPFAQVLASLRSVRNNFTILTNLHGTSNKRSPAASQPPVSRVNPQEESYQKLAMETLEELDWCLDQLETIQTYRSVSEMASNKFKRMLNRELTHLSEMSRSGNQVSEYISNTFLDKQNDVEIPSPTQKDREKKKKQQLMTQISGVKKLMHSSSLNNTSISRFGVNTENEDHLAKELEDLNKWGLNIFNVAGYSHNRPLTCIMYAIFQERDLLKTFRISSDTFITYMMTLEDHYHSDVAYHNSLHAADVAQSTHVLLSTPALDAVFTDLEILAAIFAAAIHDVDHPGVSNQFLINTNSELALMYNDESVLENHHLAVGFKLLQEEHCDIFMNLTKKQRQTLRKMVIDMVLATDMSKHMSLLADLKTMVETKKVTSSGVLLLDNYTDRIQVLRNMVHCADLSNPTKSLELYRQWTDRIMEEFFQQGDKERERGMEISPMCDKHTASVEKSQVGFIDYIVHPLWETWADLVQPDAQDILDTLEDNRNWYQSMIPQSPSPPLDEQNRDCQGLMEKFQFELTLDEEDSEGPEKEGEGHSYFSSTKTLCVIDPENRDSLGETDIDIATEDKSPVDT
Chain of Lysosomal acid glucosylceramidase (Homo sapiens) (P04062 whole entry, looked up): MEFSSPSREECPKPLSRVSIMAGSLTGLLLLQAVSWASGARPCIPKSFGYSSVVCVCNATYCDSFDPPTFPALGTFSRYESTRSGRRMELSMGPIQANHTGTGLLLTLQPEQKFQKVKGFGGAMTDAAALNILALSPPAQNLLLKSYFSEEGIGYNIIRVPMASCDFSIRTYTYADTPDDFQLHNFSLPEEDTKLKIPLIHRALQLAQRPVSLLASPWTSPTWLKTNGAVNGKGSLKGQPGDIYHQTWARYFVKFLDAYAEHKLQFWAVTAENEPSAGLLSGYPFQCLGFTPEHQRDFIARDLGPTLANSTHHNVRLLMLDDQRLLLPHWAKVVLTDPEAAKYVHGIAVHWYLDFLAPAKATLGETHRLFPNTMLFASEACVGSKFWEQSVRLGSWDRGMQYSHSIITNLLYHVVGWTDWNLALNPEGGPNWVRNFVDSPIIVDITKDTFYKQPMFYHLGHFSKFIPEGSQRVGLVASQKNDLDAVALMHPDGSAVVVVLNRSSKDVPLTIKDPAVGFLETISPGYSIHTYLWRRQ
Chain of Glucocorticoid receptor (Homo sapiens) (P04150 whole entry, looked up, the tested form may be a part): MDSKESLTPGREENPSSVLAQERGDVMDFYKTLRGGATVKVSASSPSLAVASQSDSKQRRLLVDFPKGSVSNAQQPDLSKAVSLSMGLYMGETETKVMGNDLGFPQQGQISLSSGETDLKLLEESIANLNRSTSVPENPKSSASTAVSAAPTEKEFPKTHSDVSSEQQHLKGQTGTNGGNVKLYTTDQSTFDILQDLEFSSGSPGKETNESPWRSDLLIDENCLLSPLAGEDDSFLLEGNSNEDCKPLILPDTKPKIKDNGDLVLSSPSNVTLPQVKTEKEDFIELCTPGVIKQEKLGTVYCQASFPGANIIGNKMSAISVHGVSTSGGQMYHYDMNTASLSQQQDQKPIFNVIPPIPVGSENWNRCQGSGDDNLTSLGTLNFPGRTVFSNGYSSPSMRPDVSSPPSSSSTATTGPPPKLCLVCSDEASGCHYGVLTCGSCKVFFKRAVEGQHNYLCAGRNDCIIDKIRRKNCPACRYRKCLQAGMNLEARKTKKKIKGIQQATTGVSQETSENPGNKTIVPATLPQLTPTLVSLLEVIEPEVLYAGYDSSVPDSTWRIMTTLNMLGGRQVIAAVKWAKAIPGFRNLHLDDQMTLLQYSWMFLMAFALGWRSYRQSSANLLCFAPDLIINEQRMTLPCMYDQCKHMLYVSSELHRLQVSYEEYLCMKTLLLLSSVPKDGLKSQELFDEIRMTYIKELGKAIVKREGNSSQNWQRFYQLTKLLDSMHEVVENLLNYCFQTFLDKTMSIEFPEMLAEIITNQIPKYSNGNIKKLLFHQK
Chain of Cytochrome P450 3A4 (Homo sapiens) (P08684 whole entry, looked up): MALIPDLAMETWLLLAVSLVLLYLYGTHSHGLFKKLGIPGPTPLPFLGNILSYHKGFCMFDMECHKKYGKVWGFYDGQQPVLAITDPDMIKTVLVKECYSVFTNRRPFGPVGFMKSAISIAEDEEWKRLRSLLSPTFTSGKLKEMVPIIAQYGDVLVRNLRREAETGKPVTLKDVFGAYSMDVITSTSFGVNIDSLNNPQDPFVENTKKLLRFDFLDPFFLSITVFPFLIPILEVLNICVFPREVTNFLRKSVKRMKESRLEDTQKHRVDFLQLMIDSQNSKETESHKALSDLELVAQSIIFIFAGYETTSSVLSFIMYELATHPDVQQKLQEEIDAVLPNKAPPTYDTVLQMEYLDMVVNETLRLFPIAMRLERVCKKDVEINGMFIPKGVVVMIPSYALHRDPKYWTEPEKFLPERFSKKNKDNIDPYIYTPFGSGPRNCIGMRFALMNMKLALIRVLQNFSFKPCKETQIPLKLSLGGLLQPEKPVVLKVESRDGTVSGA
Chain of Ubiquitin carboxyl-terminal hydrolase 1 (Homo sapiens) (O94782 whole entry, looked up): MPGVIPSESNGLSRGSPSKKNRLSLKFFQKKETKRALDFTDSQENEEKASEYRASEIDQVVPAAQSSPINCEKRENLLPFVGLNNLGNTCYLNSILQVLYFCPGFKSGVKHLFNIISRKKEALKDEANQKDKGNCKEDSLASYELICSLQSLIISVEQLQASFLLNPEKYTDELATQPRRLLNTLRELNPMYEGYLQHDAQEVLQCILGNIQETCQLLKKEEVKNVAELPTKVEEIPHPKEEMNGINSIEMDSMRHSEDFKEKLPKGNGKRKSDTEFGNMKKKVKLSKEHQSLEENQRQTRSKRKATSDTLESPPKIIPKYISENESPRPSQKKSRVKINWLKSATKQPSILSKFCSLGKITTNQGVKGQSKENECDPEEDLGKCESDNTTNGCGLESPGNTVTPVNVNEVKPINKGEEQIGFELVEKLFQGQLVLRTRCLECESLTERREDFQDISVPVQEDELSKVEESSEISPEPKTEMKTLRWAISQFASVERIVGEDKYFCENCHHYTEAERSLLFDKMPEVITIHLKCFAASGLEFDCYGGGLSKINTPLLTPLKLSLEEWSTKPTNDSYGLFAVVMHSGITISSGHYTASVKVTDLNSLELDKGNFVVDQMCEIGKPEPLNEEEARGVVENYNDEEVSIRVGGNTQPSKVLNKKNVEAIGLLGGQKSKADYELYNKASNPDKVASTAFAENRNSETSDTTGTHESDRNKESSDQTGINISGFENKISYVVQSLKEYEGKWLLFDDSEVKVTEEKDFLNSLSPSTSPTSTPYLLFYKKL
Chain of Cytochrome P450 2C19 (Homo sapiens) (P33261 whole entry, looked up): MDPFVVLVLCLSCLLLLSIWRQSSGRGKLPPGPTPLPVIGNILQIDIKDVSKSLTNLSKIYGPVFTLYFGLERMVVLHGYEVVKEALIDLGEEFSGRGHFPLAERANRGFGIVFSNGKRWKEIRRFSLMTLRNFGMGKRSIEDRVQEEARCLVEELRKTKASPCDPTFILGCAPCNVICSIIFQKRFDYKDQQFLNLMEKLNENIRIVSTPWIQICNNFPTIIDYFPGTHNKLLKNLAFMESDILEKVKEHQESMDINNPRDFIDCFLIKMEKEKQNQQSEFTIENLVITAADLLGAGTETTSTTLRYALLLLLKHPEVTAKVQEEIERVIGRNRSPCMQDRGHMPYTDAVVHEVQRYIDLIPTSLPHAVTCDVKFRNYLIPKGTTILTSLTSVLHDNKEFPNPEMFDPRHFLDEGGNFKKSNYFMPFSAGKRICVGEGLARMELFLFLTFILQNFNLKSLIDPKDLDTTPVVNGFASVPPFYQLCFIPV

SMILES | Potency [1] | activity change, negative = inhibition [2] | activity change, negative = inhibition [3] | activity, negative = inhibition [4] | Potency [5] | Potency [6] | Potency [7] | Potency [8] | Potency [9] | Potency [10] | activity change, negative = inhibition [11] | max response [11, 18] | max response [11, 19] | outcome [12] | Potency [13] | Potency [14] | outcome [15] | Potency [16] | Potency [17]
COc1ncc2nc(-c3cn(C)c4ccccc34)c(=O)n(Cc3ccc(F)cc3)c2n1 | > 11.4 µM (inactive) | 10.6% (inactive) | -4.65% (inactive) | 20.2% (inactive) | > 9.22 µM (inactive) | > 46 µM (inactive) | inactive | inactive | 6.31 µM (active) | inactive | 3.02% (inactive) | 18.8% | 23.9% | inactive | – | – | – | – | –
Cc1ccccc1-c1cc(Nc2ccc(F)cc2)ncn1 | > 11.4 µM (inactive) | -11.7% (inactive) | 6.17% (inactive) | -0.99% (inactive) | > 46 µM (inactive) | > 46 µM (inactive) | inactive | – | – | inactive | 9.27% (inactive) | -1.72% | 7.96% | inactive | 0.631 µM (active) | inactive | inactive | – | –
COc1ccc(-c2nc3cnc(Oc4ccccc4)nc3n(Cc3cccs3)c2=O)cc1 | > 11.4 µM (inactive) | 0.136% (inactive) | -1.73% (inactive) | 16.1% (inactive) | > 9.22 µM (inactive) | > 46 µM (inactive) | inactive | inactive | – | – | -0.637% (inactive) | 27.6% | 28.4% | inactive | – | – | – | 2.51 µM (active) | –
O=S(=O)(c1ccccc1)N1CCC2(CCN(c3cccc(-c4ccccc4)c3)CC2)CC1 | > 11.4 µM (inactive) | -5.65% (inactive) | -3.11% (inactive) | -8.83% (inactive) | – | > 46 µM (inactive) | inactive | – | – | – | 5.8% (inactive) | 17.8% | 24.9% | inactive | – | – | – | – | –
N#Cc1cccc(NC(=O)N2CC[C@@]3(CCCN(C(=O)c4cnccn4)C3)C2)c1 | > 11.4 µM (inactive) | -6.32% (inactive) | 12.8% (inactive) | 3.28% (inactive) | – | > 46 µM (inactive) | inactive | inactive | – | – | 8.9% (inactive) | 14.7% | 23.6% | inactive | – | – | – | – | –
c1cncc(-c2nccc(-n3ccnc3)n2)c1 | > 11.4 µM (inactive) | -19.4% (inactive) | 1.68% (inactive) | -2.73% (inactive) | > 46 µM (inactive) | > 46 µM (inactive) | inactive | inactive | – | – | 7.22% (inactive) | 3.87% | 13.2% | inactive | – | inactive | inactive | – | inactive
Cc1ccccc1-c1nc(NCCN2CCOCC2)c2ccccc2n1 | > 11.4 µM (inactive) | -10.8% (inactive) | -9.08% (inactive) | -0.303% (inactive) | > 46 µM (inactive) | > 46 µM (inactive) | inactive | inactive | – | – | 8.15% (inactive) | 17.4% | 26.1% | inactive | – | inactive | inactive | – | –
COc1ccc(NC(=O)N2CC3(CCN(C(=O)c4cc(C(F)(F)F)cc(C(F)(F)F)c4)CC3)C2)cc1 | > 11.4 µM (inactive) | -15.1% (inactive) | 16% (inactive) | -20.2% (inactive) | – | > 46 µM (inactive) | inactive | inactive | – | – | 2.01% (inactive) | 12.2% | 18.4% | inactive | – | – | – | – | –
Cc1noc(C)c1C(=O)N1CCC[C@@]2(CCN(c3ccccn3)C2)C1 | > 11.4 µM (inactive) | -5.91% (inactive) | -10.2% (inactive) | -3.33% (inactive) | – | > 46 µM (inactive) | inactive | inactive | – | – | -1.14% (inactive) | 20% | 24.9% | inactive | – | – | – | – | –
CN(C)C(=O)c1ccc(-c2ccc3ncnc(NC4CCNCC4)c3c2)cc1 | > 11.4 µM (inactive) | -6.93% (inactive) | 7.8% (inactive) | 14.8% (inactive) | > 46 µM (inactive) | > 46 µM (inactive) | inactive | inactive | – | – | 6.36% (inactive) | 9.43% | 16.5% | inactive | – | inactive | inactive | – | inactive
Cc1noc(C)c1C(=O)N1CCC[C@@]2(CCN(C(=O)Nc3cccc(C#N)c3)C2)C1 | > 11.4 µM (inactive) | -3.34% (inactive) | 5.42% (inactive) | -8.01% (inactive) | – | > 46 µM (inactive) | inactive | inactive | – | – | 5.85% (inactive) | 14.6% | 24.7% | inactive | – | – | – | – | –
CC(C)CN1CC[C@@]2(CCCN(C(=O)c3cccc(F)c3)C2)C1 | > 11.4 µM (inactive) | -9.55% (inactive) | -0.696% (inactive) | 6.14% (inactive) | – | > 46 µM (inactive) | inactive | inactive | – | – | 1.5% (inactive) | 13.4% | 19.5% | inactive | – | – | – | – | –
Cc1noc(C)c1-c1nc(NCc2cccnc2)c2ccccc2n1 | > 11.4 µM (inactive) | 2.83% (inactive) | -10.7% (inactive) | -14.2% (inactive) | > 46 µM (inactive) | > 46 µM (inactive) | inactive | – | – | – | 11.8% (inactive) | 12.2% | 21% | inactive | – | inactive | inactive | – | –
